Assay results: PubChem BioAssay
Calls of active or inactive are those of the source.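 How the source made its calls, unless noted: active means inhibition of the reporter signal at or above 50%; inactive means inhibition below 50%.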

Key:
[1] = inhibitors of TNFa-induced NFkB p65 translocation, primary screen, imaging, HUVEC, MLSMR starter and 10KST1 sets (AID 438;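 active means inhibition above 20% together with a positive visual image hit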;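 further: compound added about 3h40 before a 20 min TNFalpha stimulation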;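 on inhibition: signal is the nuclear over cytoplasmic p65 intensity ratio per well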); details: HUVEC TNFa-induced p65 nuclear translocation; cell count: measured here: nuclei count (cytotoxicity indicator), at 2.08 µM; inhibition: at 2 µM, stronger effect = higher value, 0% TNFa-plus-vehicle, 100% no-TNFa wells
[2] = inhibitors of mutant huntingtin aggregation, primary screen, imaging, exon1htt(103Q)mCFP cells, high-content imaging (AID 483;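 active means visual image review flags a hit and inhibition of aggregation exceeds 20%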;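 further: compound exposure lasted 3 days before fixation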;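 on nuclei count: percent of the per-plate median nuclei count of sample wells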); details: exon1htt(103Q)mCFP cell line, aggregate imaging, at 2 µM; inhibition of aggregation: stronger effect = higher value; nuclei count: measured here: cell count, toxicity
[3] = inhibitors of E-selectin induction by TNFa, primary screen, imaging, HUVEC, immunofluorescence, MLSMR starter and 10KST1 sets (AID 487;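 active means visually confirmed hit in the image check and inhibition above 20%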;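 on inhibition: signal is fraction of cell area covered by stained E-selectin grains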;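 on nuclei count: 100% = median nuclei count of all wells on the same plate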); details: HUVEC TNFalpha-induced E-selectin immunofluorescence imaging, at 2 µM; inhibition: stronger effect = higher value; nuclei count: measured here: cell number, toxicity
[4] = DUSP6 inhibitors restoring Erk phosphorylation by chemical complementation, primary imaging in DUSP6-transfected HeLa (AID 609;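 active means compounds giving at least 50% inhibition in the cell-based MKP-3 phosphatase rescue imaging test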;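 on inhibition: phospho-Erk level distribution per well compared with pooled transfected vehicle control wells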); details: HeLa MKP-3 transfected, phospho-Erk imaging KS statistic, at 10 µM, cells stimulated with TPA for 15 min
[5] = target: Dual specificity protein phosphatase 6 (Homo sapiens) (UniProt Q16828); experiment: as above; details: HeLa MKP-3 transfected, phospho-Erk imaging KS statistic; at 10 µM; stronger effect = higher value; cells stimulated with TPA for 15 min
Sequence of Dual specificity protein phosphatase 6 (Homo sapiens) (Q16828 whole entry, looked up): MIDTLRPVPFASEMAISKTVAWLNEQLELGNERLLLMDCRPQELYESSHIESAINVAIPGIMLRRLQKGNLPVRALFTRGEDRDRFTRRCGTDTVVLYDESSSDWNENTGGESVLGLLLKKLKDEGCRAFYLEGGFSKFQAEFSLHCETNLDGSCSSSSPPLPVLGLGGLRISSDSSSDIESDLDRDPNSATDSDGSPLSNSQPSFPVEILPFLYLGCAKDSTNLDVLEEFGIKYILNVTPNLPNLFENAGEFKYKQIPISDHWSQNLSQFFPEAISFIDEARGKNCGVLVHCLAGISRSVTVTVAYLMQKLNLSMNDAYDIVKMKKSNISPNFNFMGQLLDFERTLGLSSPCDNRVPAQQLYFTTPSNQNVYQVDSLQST

[6] = target: Voltage-gated potassium channel subunit beta-2 (Rattus norvegicus) (UniProt P62483); experiment: KvBeta enzyme negative modulators, primary screen, biochemical, NADPH fluorescence (AID 622;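 active means fluorescence slope higher than the sample average by over 3 SD, cut at about -0.22 in these data, passing the limit was not always enough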;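 further: slope of raw intensity against log time taken from 70 to 1610 s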); details: recombinant KvBeta, 4-cyanobenzaldehyde reduction, at 10 µM, stronger effect = higher value
Sequence of Voltage-gated potassium channel subunit beta-2 (Rattus norvegicus) (P62483 whole entry, looked up): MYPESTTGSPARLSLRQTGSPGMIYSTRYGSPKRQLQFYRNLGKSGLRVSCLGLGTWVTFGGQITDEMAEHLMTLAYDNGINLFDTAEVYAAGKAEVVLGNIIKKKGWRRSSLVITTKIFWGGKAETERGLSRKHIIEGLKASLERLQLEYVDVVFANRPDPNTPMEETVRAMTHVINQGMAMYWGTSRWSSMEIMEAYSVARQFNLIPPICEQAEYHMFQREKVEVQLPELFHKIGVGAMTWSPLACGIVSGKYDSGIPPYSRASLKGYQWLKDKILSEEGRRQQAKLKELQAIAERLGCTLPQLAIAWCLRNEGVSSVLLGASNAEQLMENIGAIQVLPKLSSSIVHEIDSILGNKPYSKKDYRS

[7] = target: Voltage-gated potassium channel subunit beta-2 (Rattus norvegicus) (UniProt P62483); experiment: KvBeta positive modulators, primary screen, biochemical, NADPH fluorescence (AID 623;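 active means NADPH fluorescence slope more negative than the mean of all samples by about 3 SD, 99.7% confidence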;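 further: fluorescence intensity change per second fitted from 20 to 320 s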); details: Recombinant KvBeta, NADPH fluorescence decrease slope, 10 min; at 10 µM; stronger effect = lower value
[8] = target: Alpha-2C adrenergic receptor (Homo sapiens) (UniProt P18825); experiment: modulators of alpha2C/GIRK thallium flux, primary screen, cell-based, HEK293 alpha2C/GIRK1/2 (AID 624;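 active means fluorescence slope after compound addition differing from the mean of all screened samples at 99.7% confidence, in either direction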;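 further: slope of fluorescence ratio to pre-addition baseline per second over 15 to 24 s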); details: thallium flux BTC fluorescence, at 10 µM, actives lie on both sides
Sequence of Alpha-2C adrenergic receptor (Homo sapiens) (P18825 whole entry, looked up): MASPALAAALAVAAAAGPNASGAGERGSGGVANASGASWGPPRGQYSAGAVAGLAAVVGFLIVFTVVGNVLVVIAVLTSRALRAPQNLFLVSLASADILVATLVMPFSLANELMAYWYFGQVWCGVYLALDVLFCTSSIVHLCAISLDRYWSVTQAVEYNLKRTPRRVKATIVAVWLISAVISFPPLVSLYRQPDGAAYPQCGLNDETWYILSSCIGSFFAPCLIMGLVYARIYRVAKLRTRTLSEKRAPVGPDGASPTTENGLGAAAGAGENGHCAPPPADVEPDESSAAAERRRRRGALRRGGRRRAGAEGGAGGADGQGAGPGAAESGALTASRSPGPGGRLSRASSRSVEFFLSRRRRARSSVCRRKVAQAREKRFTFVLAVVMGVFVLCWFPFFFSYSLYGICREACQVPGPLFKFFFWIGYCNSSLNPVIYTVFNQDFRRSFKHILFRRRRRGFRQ

[9] = inhibitors of larval lipid processing in zebrafish, primary screen, whole organism, PED6 fluorescence, gall bladder and intestine (AID 686;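 active means a full or partial loss of lipid-probe fluorescence in the fish gall bladder, intestine or both, judged by eye; inactive means no fluorescence loss, or compound toxic to the fish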;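 further: larvae 5 to 7 days old with five fish per well; signal comes from phospholipase A2 cleavage of quenched PED6 carried via bile; overnight exposure to compound and PED6 before scoring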); details: Zebrafish larvae PED6 lipid processing, fluorescence scoring; screened at 20 µM (by protocol)
[10] = inhibitors of Chlamydomonas gravitaxis, primary screen, whole organism, Chlamydomonas reinhardtii, WT vs cilia-less mutant, absorbance, 96-well (AID 463189;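 active means inhibition at or above 50% relative to wild type and mutant plate controls; inactive means inhibition below 50%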;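 further: 0% = wild type cc124 cells in DMSO and 100% = ciliumless bld1 mutant cells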); details: OD600 absorbance, 2 days, at 10 µM, stronger effect = higher value
[11] = inhibitors of Sendai virus-induced IRF3 signaling, primary screen, TLR/RLR signaling modifier project, cell-based, Sendai virus stimulus, luciferase, 10K MLSCN set (AID 602276;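 active means inhibition at or above 50% at 10 µM; inactive means inhibition below 50%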;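 further: firefly luciferase from ISG56 promoter only with Renilla not read in this screen; 0% = Sendai virus plus DMSO and 100% = medium plus DMSO without virus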); details: HEK293 RL24 IRF3 luciferase reporter, at 10 µM, stronger effect = higher value
[12] = inhibitors of poly I:C-induced TLR3 signaling, primary screen, cell-based, poly I:C stimulus, luciferase, 10K MLSCN set (AID 602277); details: HEK293-TLR3 RL24 IRF3 luciferase reporter, at 10 µM, stronger effect = higher value
[13] = target: Muscarinic acetylcholine receptor M4 (Homo sapiens) (UniProt P08173); experiment: compounds altering M4/GIRK thallium flux, either direction, primary screen, M4 allosteric agonist project, cell-based, HEK293 M4/GIRK, BTC-AM (AID 625;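 active means fluorescence slope after compound addition differing from the mean of all tested samples at 99.7% confidence, mostly higher but some lower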;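 further: thallium influx through GIRK channels coupled to M4 in HEK293 cells with BTC-AM dye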); details: at 10 µM, actives lie on both sides
Sequence of Muscarinic acetylcholine receptor M4 (Homo sapiens) (P08173 whole entry, looked up): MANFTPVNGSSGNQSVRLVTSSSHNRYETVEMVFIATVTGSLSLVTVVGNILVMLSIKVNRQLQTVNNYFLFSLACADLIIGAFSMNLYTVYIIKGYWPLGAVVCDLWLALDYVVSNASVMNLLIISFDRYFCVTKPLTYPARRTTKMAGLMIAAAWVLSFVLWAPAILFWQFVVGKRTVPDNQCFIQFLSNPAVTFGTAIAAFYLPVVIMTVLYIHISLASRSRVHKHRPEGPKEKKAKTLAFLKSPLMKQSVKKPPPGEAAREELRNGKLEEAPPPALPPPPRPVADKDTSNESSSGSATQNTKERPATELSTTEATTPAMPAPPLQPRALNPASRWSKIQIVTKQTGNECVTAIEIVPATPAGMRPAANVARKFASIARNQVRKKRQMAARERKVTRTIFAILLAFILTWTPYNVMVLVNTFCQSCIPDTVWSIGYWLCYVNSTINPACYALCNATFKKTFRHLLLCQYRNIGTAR

[14] = measured here: cell density z-score
[15] = measured here: nuclear c-Myc green intensity z-score
[16] = measured here: nuclear pErk red intensity z-score, stronger effect = higher value

Compound | cell count [1] | inhibition [1] | inhibition of aggregation [2] | nuclei count [2] | inhibition [3] | nuclei count [3] | z-score [4, 14] | z-score [4, 15] | z-score [4, 16] | inhibition [5] | fluorescence slope [6] | NADPH fluorescence slope [7] | slope [8] | outcome [9] | inhibition [10] | inhibition [11] | inhibition [12] | fluorescence slope [13]
NC(N)=NC(N)=NCCc1ccccc1 | 589 | -4.3% (inactive) | -8.6% (inactive) | 93.2% | -58.8% (inactive) | 108% | -1 | -0.445 | -0.339 | -2.46% (inactive) | -0.439 (inactive) | -1.7e-05 (inactive) | 0.004 (inactive) | inactive | -5.62% (inactive) | 10.9% (inactive) | 30.4% (inactive) | 
CCC1=C(C(=O)OC)C(c2cc(OC)ccc2OC)C(C#N)=C(N)O1 (configuration not stated) | 296 | -8.8% (inactive) | 6.8% (inactive) | 106% | -58% (inactive) | 129% | 1.11 | 0.712 | -2.04 | 5.65% (inactive) | -0.478 (inactive) | -0.000233 (inactive) | 0.00469 (inactive) | inactive | -0.583% (inactive) | 17% (inactive) | 24% (inactive) | 
N[C@@H](C(=O)N[C@@H]1C(=O)N2C(C(=O)O)=C(Cl)CS[C@H]12)c1ccccc1 | 693 | -2% (inactive) | -5.3% (inactive) | 113% | -84.8% (inactive) | 122% | -0.332 | -0.293 | -0.889 | 7.39% (inactive) | -0.441 (inactive) | -5.1e-05 (inactive) | 0.00559 (inactive) | inactive | 21.4% (inactive) | 12.2% (inactive) | 28.5% (inactive) | 
CC(=O)OCC[N+](C)(C)C | 554 | -8.9% (inactive) | 10.6% (inactive) | 93.8% | -102% (inactive) | 102% | -0.918 | -0.674 | -0.99 | -0.493% (inactive) | -0.431 (inactive) | 1.1e-05 (inactive) | 0.0173 (active) | inactive | -4.51% (inactive) | 11.3% (inactive) | 31.5% (inactive) | 
Cn1c(=O)c2c(nc(Br)n2CCSc2ncccn2)n(C)c1=O | 606 | -12.8% (inactive) | 5.2% (inactive) | 103% | -13.4% (inactive) | 150% | 0.427 | -0.0194 | -1.04 | 21.4% (inactive) | -0.364 (inactive) | -1.4e-05 (inactive) |  | inactive | 36.1% (inactive) | 5.45% (inactive) | 6.81% (inactive) | 0.00613 (inactive)
Nc1ccc(S(=O)(=O)NC(=O)c2ccccc2)cc1 | 544 | 2.5% (inactive) | 17.5% (inactive) | 94.6% | -116% (inactive) | 110% | -1.45 | 0.254 | 0.397 | 14.6% (inactive) | -0.517 (inactive) | -5.5e-05 (inactive) | 0.00537 (inactive) | inactive | 5.05% (inactive) | 21.8% (inactive) | 34.4% (inactive) | 
C[N+](C)(C)CCOP(=O)([O-])OC[C@H](O)CO | 713 | -2.4% (inactive) | -22.9% (inactive) | 105% | -60.7% (inactive) | 109% | 0.542 | 0.427 | -0.871 | 15.3% (inactive) | -0.472 (inactive) | -5.7e-05 (inactive) | 0.00513 (inactive) | inactive | 27.2% (inactive) | -4.92% (inactive) | -2.18% (inactive) | 
CN(CC(O)COc1ccc(OCC(O)CN(C)C2CCCCC2)cc1)C1CCCCC1 (configuration not stated) | 605 | -1.3% (inactive) | -434% (inactive) | 67% | -149% (inactive) | 120% | -0.395 | 0.402 | 1.26 | 11.3% (inactive) | -0.384 (inactive) | -3e-05 (inactive) |  | inactive | 3.04% (inactive) | -47.8% (inactive) | 52.7% (active) | 0.00666 (inactive)
CCOC(=O)c1c(-c2cccs2)csc1NC(=O)CCCC(=O)O | 550 | -0.4% (inactive) | -5% (inactive) | 110% | -22.1% (inactive) | 106% | 0.00511 | -0.304 | -0.262 | -5.81% (inactive) | -0.427 (inactive) | -5.3e-05 (inactive) |  | inactive | 16.8% (inactive) | 15.6% (inactive) | 21.7% (inactive) | 0.00466 (inactive)
COc1cc(NC(=O)NC(C)(C(F)(F)F)C(F)(F)F)cc(OC)c1OC | 664 | -5.8% (inactive) | -0.5% (inactive) | 83% | -50% (inactive) | 140% | 0.222 | -0.586 | 1.46 | -1.98% (inactive) | -0.48 (inactive) | -6.8e-05 (inactive) |  | inactive | 14.3% (inactive) | 10.8% (inactive) | 13.7% (inactive) | 0.00489 (inactive)
COc1ccccc1C1C(C#N)=C(N)Oc2cc(C)n(Cc3ccccn3)c(=O)c21 (configuration not stated) | 679 | -2.4% (inactive) | 12% (inactive) | 99.3% | -46.2% (inactive) | 122% | 0.97 | -0.155 | -0.154 | 0.671% (inactive) | -0.453 (inactive) | -3.2e-05 (inactive) |  | inactive | 7.42% (inactive) | -7.32% (inactive) | 4.86% (inactive) | 0.00473 (inactive)
COc1ccc(C(=O)NCCCCCC(=O)O)cc1OC | 687 | -15.7% (inactive) | 12.2% (inactive) | 93% | -46.5% (inactive) | 119% | -0.456 | -0.271 | 0.551 | 18.9% (inactive) | -0.427 (inactive) | -3.8e-05 (inactive) |  | inactive | 32.7% (inactive) | 3.62% (inactive) | 12.3% (inactive) | 0.00503 (inactive)
N#C/C(C(=O)N1CCOCC1)=C1/SC(Cc2ccccc2)C(=O)N1c1ccccc1 (configuration not stated) | 520 | -7.6% (inactive) | 18.9% (inactive) | 105% | 3.5% (inactive) | 112% | -1.65 | 1.02 | 0.783 | -2.09% (inactive) | -0.431 (inactive) | -3.8e-05 (inactive) |  | inactive | -6.43% (inactive) | 15.2% (inactive) | 24.9% (inactive) | 0.00475 (inactive)
COc1ccc(C2(CN(C(C)=O)C(C)=O)CCCC2)cc1OC | 676 | -6.2% (inactive) | 6.8% (inactive) | 109% | -28.3% (inactive) | 139% | -0.215 | 1.01 | -1.44 | 1.98% (inactive) | -0.504 (inactive) | -6.2e-05 (inactive) |  | inactive | -15.3% (inactive) | 1.22% (inactive) | 7.89% (inactive) | 0.00396 (inactive)
COc1ccc2c(c1)[nH]c1c(=O)n(CC3CCCO3)cnc12 (configuration not stated) | 702 | -0.4% (inactive) | 5.9% (inactive) | 73.4% | -39.2% (inactive) | 133% | 1.51 | -0.546 | -1.36 | -2.91% (inactive) | -0.423 (inactive) | -4.3e-05 (inactive) |  | inactive | 0.053% (inactive) | -17.6% (inactive) | -27.5% (inactive) | 0.00561 (inactive)
Cc1nn(-c2ccccc2)c2c1C(=O)NC(=O)C(C)(C)C2 | 526 | 2.2% (inactive) | 9.8% (inactive) | 105% | -24.8% (inactive) | 120% | 0.866 | 1.24 | 0.796 | -5.81% (inactive) | -0.52 (inactive) | 4.3e-05 (inactive) |  | inactive | -12.8% (inactive) | 14.6% (inactive) | 18.9% (inactive) | 0.00545 (inactive)
CCOC(=O)C1=C(CSc2nc(C)cc(C)c2C#N)OC(N)=C(C#N)C1c1cccs1 (configuration not stated) | 502 | 7.3% (inactive) | -14.2% (inactive) | 102% | -103% (inactive) | 95% | 0.722 | -1.39 | -0.564 | -2.47% (inactive) | -0.493 (inactive) | -2.9e-05 (inactive) |  | inactive | 8.41% (inactive) | 13.2% (inactive) | 23.4% (inactive) | 0.00829 (inactive)
Nc1nc(NC(=O)c2cccs2)nn1-c1ccccc1 | 647 | -6.2% (inactive) | 2.6% (inactive) | 104% | 28.5% (inactive) | 140% | -2.6 | 0.834 | 1.83 | 14.4% (inactive) | -0.486 (inactive) | -6.6e-05 (inactive) |  | inactive | -2.85% (inactive) | -31.7% (inactive) | -72.3% (inactive) | 0.00702 (inactive)
COc1ccc(/C(O)=C2/C(=O)C(=O)N(CCCN(C)C)C2c2ccco2)cc1Cl (configuration not stated) | 697 | -3.7% (inactive) | -6.2% (inactive) | 110% | -9% (inactive) | 134% | 0.269 | -1.33 | -0.259 | 6.04% (inactive) | -0.426 (inactive) | -4.3e-05 (inactive) |  | inactive | 14.2% (inactive) | -5.81% (inactive) | -1.63% (inactive) | 0.00515 (inactive)
C/C(=C\C(=O)O)CC(=O)O | 333 | -2.6% (inactive) | 25.8% (inactive) | 93.1% | -133% (inactive) | 117% | 0.304 | -0.204 | -2.54 | 19.4% (inactive) | -0.486 (inactive) | -0.000131 (inactive) |  | inactive | -0.382% (inactive) | 2.17% (inactive) | 13.5% (inactive) | 0.00465 (inactive)
Clc1ccc(-n2ncc3c(NCCCn4ccnc4)ncnc32)cc1 | 618 | -10.7% (inactive) | -16.9% (inactive) | 105% | -41.4% (inactive) | 129% | -0.368 | 0.856 | 1.02 | 1.42% (inactive) | -0.386 (inactive) | -5.7e-05 (inactive) |  | inactive | -3.19% (inactive) | -0.733% (inactive) | -33.8% (inactive) | 0.00622 (inactive)
